Screening data as filed in PubChem.
ELG1 DNA repair: inhibitors of ELG1-dependent DNA repair in HEK293T cells; HEK293T ELG1-luciferase reporter, luminescence, 16 h; DNA damage induced by 5-fluorouridine; Potency, µM (doses to about 46.1 µM), for the others: at the top dose activity change, negative = inhibition, most hits filed as inhibitors; actives 2.3% (n = 330,000); note: % is set by controls: 0 for no effect and ±100 for the full control effect; nearly all actives have a fitted effect of over 55% in size
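Cells (2,000 per well) received 5-fluorouridine plus test compound or DMSO and were incubated 16 hr at 37 °C, 5% CO2. Luciferase activity was read by luminescence 30 min after ONE-Glo addition; signal suppression marked inhibition of damage-induced ELG1 function.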
ELG1 genotoxic: inducers of genotoxicity in HEK293T ELG1-luciferase cells; Potency, µM (top dose mostly 46 µM), for inactives: top-dose activity change, positive = activation, most hits filed as activators; AID 504466; actives 1.3% (n = 330,000); HEK293T ELG1-luciferase reporter, luminescence, 16 h; note: % of control where 0% means no effect; nearly all actives have a fitted effect of over 60% in size
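Quantitative HTS format in 1536-well plates. HEK293T ELG1-luciferase reporter cells receive test compound and are incubated 16 hr at 37 °C, 5% CO2; ONE-Glo added, 30 min room temperature, then luminescence read.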
NPC1 promoter act: activators of NPC1 promoter. Huh7 NPC1 promoter luciferase reporter, 24 h. Potency, µM (highest dose often 9.22 µM), without a hit: top-dose activation, hits mostly activators. actives 2.4% (n = 320,000); note: % of control where 0% means no effect; nearly all actives have a fitted effect of over 60% in size
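Luminescence from an NPC1 promoter-driven luciferase reporter in stably transfected Huh7 cells was measured after 24 h compound treatment at 37 °C, followed by 10 min ambient incubation with luciferase detection reagent.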
FLuc modulator: firefly luciferase modulation, counter-screen for miR-21 project | actives 6.9% (n = 360,000) | AID 588342 | P08659 | Potency, µM (series often up to 57.5 µM), inactives show at the top dose activity change, negative = inhibition, most hits filed as inhibitors | purified FLuc, Km substrates, luminescence inhibition;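 note: plate controls were vehicle for no effect and reference inhibitor for full effect; nearly all actives have a fitted effect of over 55% in size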
Target sequence (P08659 whole entry, looked up): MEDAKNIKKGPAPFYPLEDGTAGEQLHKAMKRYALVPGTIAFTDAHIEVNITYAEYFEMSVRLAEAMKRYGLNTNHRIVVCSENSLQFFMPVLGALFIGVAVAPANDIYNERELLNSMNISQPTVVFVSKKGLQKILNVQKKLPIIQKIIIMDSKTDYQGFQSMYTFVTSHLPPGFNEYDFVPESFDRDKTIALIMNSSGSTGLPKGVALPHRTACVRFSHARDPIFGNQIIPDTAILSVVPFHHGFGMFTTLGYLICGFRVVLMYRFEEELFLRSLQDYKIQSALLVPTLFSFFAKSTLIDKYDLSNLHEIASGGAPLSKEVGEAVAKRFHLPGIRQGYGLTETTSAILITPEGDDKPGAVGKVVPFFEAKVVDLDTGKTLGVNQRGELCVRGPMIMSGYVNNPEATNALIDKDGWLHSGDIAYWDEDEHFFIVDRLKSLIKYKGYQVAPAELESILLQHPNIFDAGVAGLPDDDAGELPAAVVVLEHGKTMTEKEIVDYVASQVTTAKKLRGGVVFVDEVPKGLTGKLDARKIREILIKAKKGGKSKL
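Biochemical qHTS of compounds, final roughly 60 µM downward over six points, against 10 nM purified firefly luciferase using Km concentrations of substrates (10 uM D-luciferin, 10 uM ATP) in Tris acetate pH 7.5 buffer; luminescence output.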
SMN2 splice up: SMN2 splice variant enhancement; HEK293 SMN2-luciferase splicing reporter, luminescence, 30-36 h; Potency, µM (titrated, usually from 46.1 µM), inactives show top-dose activity change, positive = activation, actives largely listed as activators; actives 2.8% (n = 210,000); AID 1458; note: % of control where 0% means no effect; nearly all actives have a fitted effect of over 55% in size
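HEK293 cells carry an SMN2 […]–luciferase reporter in which exon 7 inclusion puts luciferase in frame. Cells were plated 10-12 h before compound addition, then incubated 30-36 h at 37C. ONE-Glo luminescence was read; sodium butyrate at 4.5 mM final served as control.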
Rab9 prom act: activates the Rab9 promoter; Potency, µM (doses to about 9.22 µM), inactives show top-dose activation, negative = inhibition, most hits filed as activators; AID 485297; actives 2.8% (n = 320,000); Huh7 Rab9 promoter-luciferase reporter, luminescence, 24 h; note: % of control where 0% means no effect; nearly all actives have a fitted effect of over 60% in size
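Huh7 cells stably carrying a Rab9 promoter-luciferase reporter, 1500 cells per well in OP-MEM I with 10% FBS, treated with compound 24 hours at 37C. Luciferase activity read by luminescence after 10 minutes with Amplite reagent.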
Numbers without * were called inactive; ? = inconclusive; nt = not tested or not shown; [ ] = remark or other dose. Sampled rows, rich in hits. Any-hit rate of the full collection: about 9.4%. Calls come from the whole dose curve; as a rule, active = well fitted curve in the direction sought with a large enough effect; inconclusive = small, poorly fitted or top-dose-only effect, or another doubt; inactive = no such curve, though single readings can be large; an effect the other way counts as inactive or inconclusive. Potency is the fitted concentration of half-maximal effect.

SMILES	ELG1 DNA repair	ELG1 genotoxic	NPC1 promoter act	FLuc modulator	SMN2 splice up	Rab9 prom act
CCOC(=O)CN1N=C(/C=C/c2ccc(C)cc2)CCC1=O	?	4%	1%	?	9%	-5%
COc1ccc(/C=N\Nc2ncc(F)c(N3CCOCC3)n2)cc1OC	18µM*	-8%	-2%	11µM*	nt	12%
Cc1ccccc1-c1noc(N)c1C#N	5%	4%	7%	-1%	-6%	1%
N#Cc1c(/N=C/C=C/c2ccccc2)sc2c1CCCC2	?	6%	23%	6.7µM*	-11%	?
COc1ccccc1CNC(=O)CSc1ccccc1	?	?	?	?	?	3.2µM*
CCOc1ccccc1OCCCOc1ccc(C)cc1Br	?	11%	4%	11µM*	2%	19%
Cn1c(=O)c([N+](=O)[O-])c(N2CCSCC2)c2ccccc21	?	0%	-4%	-2%	nt	1%
Cc1cc2ccccc2n1CCNC(=O)c1cccs1	?	?	?	21µM*	-29%	?
COc1ccccc1CCNC(=O)C(=O)c1cn(CC(=O)N2CCCC2)c2ccccc12	27%	2%	23%	11µM*	nt	26%
O=C(NCc1ccccc1)Nc1cccn(Cc2ccc(F)cc2)c1=O	-11%	0%	0%	?	-48%	-3%
Cc1ccc(OCCN2C(=O)c3ccccc3C2=O)c([N+](=O)[O-])c1	?	7%	14%	21µM*	-25%	26%
CC1CCN(c2ncnc3c2cnn3-c2ccccc2)CC1	?	1.5µM*	0.89µM*	2.1µM*	13µM*	0.63µM*
Brc1cccc(-c2nnc(-c3ccccc3)o2)c1	?	3.3µM*	2µM*	3µM*	18µM*	1.4µM*
Oc1ccc(Br)cc1/C=N/N1CCCCC1	?	?	?	9.5µM*	17%[1.84 µM]	4.5µM*
Cc1nc(-c2ccc3c(c2)OCCCO3)cs1	?	?	1.8µM*	7.6µM*	nt	1.6µM*
COc1ccc(/C=C/C(=O)O/N=C(\N)c2ccccc2)cc1OC	?	?	?	17µM*	?	?
CCOc1cc(/C=C(/C#N)c2ccc(F)cc2)ccc1OCc1ccc(C(=O)O)o1	12%	1%	3%	13µM*	10%	2%
Cc1ccc(Nc2nc(N)c3ccccc3n2)cc1C	?	?	0.5µM*	0.54µM*	nt	0.5µM*
CCOc1ccc(N(C)S(=O)(=O)c2ccc3[nH]cc(C(=O)NCC4CCCO4)c(=O)c3c2)cc1 (stereo not drawn)	23µM*	-17%	1%	-1%	-13%	-1%
Cc1ccc(-c2cc(C(=O)N/N=C/c3ccc([N+](=O)[O-])o3)c3ccccc3n2)o1	8%	-5%	?	0.3µM*	nt	?
CCc1cc2c(-c3ccccc3)cc(=O)oc2cc1OC(C)C(C)=O (stereo not drawn)	?	3%	-3%	0%	nt	-1%
COc1cc(OC)cc(C(=O)NCC(=O)Nc2ccc(OC)c(Cl)c2)c1	-28%	1%	2%	-8%	nt	-2%
O=C(c1cc(-c2ccncc2)nc2ccccc12)N1CCN(c2ccccc2O)CC1	?	-17%	-5%	?	nt	0%
CCCSC(=S)c1c(C)[nH]n(-c2ccccc2)c1=O	13µM*	-16%	1%	?	nt	-4%
COc1cccc(C(=O)NC2CCCC2)c1	?	5%	2%	-9%	0%	21%
SMILES	ELG1 DNA repair	ELG1 genotoxic	NPC1 promoter act	FLuc modulator	SMN2 splice up	Rab9 prom act
Cc1ccc(NC(=O)/C=C/c2cccc([N+](=O)[O-])c2)nc1	?	16%	1%	-1%	11%	19%
CC(=O)c1sc(NC(=O)c2c(-c3ccccc3)c(-c3ccccc3)nn(C)c2=O)nc1C	nt	nt	nt	?	-13%	nt
COc1ccc(-c2nc(C)c(CCNC(=O)c3cccs3)s2)cc1OC	nt	nt	nt	17µM*	nt	nt
CCN(CC)C(=O)Cn1cc(S(=O)(=O)CC(=O)NC2CCCCC2)c2ccccc21	-1%	0%	-1%	1%	5%	-14%
O=C1C=CC(=O)C2=C1C1c3ccccc3C2c2ccccc21	nt	nt	nt	nt	-1%	nt
COc1cc(-c2nnc(CSc3nnc(N)s3)o2)cc(OC)c1OC	4%	7%	-2%	1%	20%	-2%
CC1(NC(=O)Cc2c(F)cccc2Cl)CCS(=O)(=O)C1 (stereo not drawn)	15%	0%	nt	nt	nt	nt
O=c1c2ccccc2nnn1-c1ccc(Br)cc1	?	?	3.2µM*	?	nt	2.2µM*
CCOc1ccc(-c2nnc(N(CC)C(=O)C3CCC3)s2)cc1	12%	?	2%	7.6µM*	15%	5%
NC(=S)N/N=C/c1c(O)ccc2ccccc12	13µM*	-12%	9%	-4%	nt	-15%
O=C(N/N=C/c1ccc([N+](=O)[O-])s1)c1ccccc1	?	-7%	-11%	-15%	-45%	-23%
Oc1ccc(Br)cc1/C=N/N1CCN(Cc2ccccc2)CC1	?	3%	15%	?	-18%	3%
O=C(NCC1CC1)[C@H]1C[C@@H]1[C@H](NP(=O)(c1ccccc1)c1ccccc1)c1ccccc1	nt	nt	nt	nt	-6%	nt
O=C(C1CCCN(S(=O)(=O)c2cccc3nonc23)C1)N1CCN(c2ccccc2Cl)CC1 (stereo not drawn)	23µM*	-9%	1%	-1%	-11%	-10%
O=C(CSc1nnc(SCc2ccccc2)s1)N/N=C/C=C\c1ccco1	?	-2%	-2%	?	-4%	-7%
O=C(NCC1CCCO1)c1cc2ccccc2cc1O (stereo not drawn)	?	15%	?	24µM*	nt	?
O=C(CCn1c2c(c3ccccc31)CCCC2)NNC(=O)c1ccccc1[N+](=O)[O-]	-20%	1%	-2%	?	1%	0%
O=C(O)C/C(=C\c1ccccc1)C(=O)O	nt	nt	nt	nt	-1%[9.22 µM]	nt
O=C(NCCN1CCOCC1)Nc1ccc(Cl)cc1	?	-5%	6%	-3%	7.1µM*	-2%
Cc1ccc(C(=O)NCc2ccco2)cc1	?	9%	14%	-19%	nt	15%
O=C(N/N=C/c1ccc(O)cc1O)c1ccc(CN2C(=O)c3cccc4cccc2c34)cc1	2.9µM*	14%	-30%	-1%	-81%	-42%
